A short description of test [1]: NCI Yeast Anticancer Drug Screen. Data for the rad50 strain (AID 155).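 Also: 0% = growth of vehicle-only cultures of the same strain.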 Particulars: S. cerevisiae rad50 strain growth inhibition, hits give high values. The method, boiled down:
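DNA repair mutant yeast, compound exposure, growth read-out; inhibition is taken relative to vehicle.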

A short description of test [2]: NCI Yeast Anticancer Drug Screen. Data for the mec2-1 strain (AID 157). The settings on record: S. cerevisiae mec2-1 strain, hits give high values. Put shortly: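 mec2-1 yeast strain, carrying an alteration in DNA damage repair or cell cycle control, was exposed to compounds; growth inhibition was measured relative to vehicle-treated controls.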
Test [3] can be described thus: NCI Yeast Anticancer Drug Screen. Data for the sgs1 mgt1 strain (AID 161).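 Also: 0% = growth of cultures given vehicle only.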 Particulars: S. cerevisiae sgs1 mgt1 strain, hits give high values. Put shortly: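 Percent growth inhibition was derived by comparing compound-exposed mutant yeast with vehicle-exposed cultures. The strain carries alterations in DNA damage repair.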
Test [4] in a line: NCI Yeast Anticancer Drug Screen. Data for the cln2 rad14 strain (AID 165).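 Also: 0% = growth equal to vehicle treated cultures.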 The settings on record: S. cerevisiae cln2 rad14 strain, hits give high values. Put shortly:
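Yeast carrying cln2 and rad14 alterations (cell cycle control and DNA damage repair) were exposed to compounds. Growth inhibition was measured against vehicle-treated controls.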

Test [5] in a line: NCI Yeast Anticancer Drug Screen. Data for the bub3 strain (AID 167). Particulars: S. cerevisiae bub3 mutant strain, hits give high values. Put shortly: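 In this screen, a yeast mutant lacking normal mitotic checkpoint function is challenged with compound. Relative growth versus vehicle gives the inhibition value.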
Test [6] is described as follows: NCI Yeast Anticancer Drug Screen. Data for the mlh1 rad18 strain (AID 175). The settings on record: S. cerevisiae mlh1 rad18 strain growth inhibition, hits give high values. The method, boiled down: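 Growth inhibition of the yeast strain was measured after compound exposure and expressed relative to vehicle-treated controls. The strain carries defined defects in DNA damage repair.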

[7] abbreviates: at 5.0 µM (retest, dose inferred, filed as 0.5).
The mark [8] stands for this setting: at 50.0 µM (retest, dose inferred, filed as 5.0).

Each structure is given as a SMILES string. About 79,000 compounds went through this panel and 15% of them were active in at least one assay; those are over-represented in the sample as a whole. A number with no mark means an inactive call. Active and inactive are the calls of the source. Rule as the data show it: active = growth inhibition above about 70%; inactive = the rest.

Regarding `COC(=O)c1cccc2cccc(C(=O)Nc3ccc(Cl)cc3)c12`, the growth inhibition is 68% in test [1] (setting [7]); 99% (active) in test [1] (setting [8]); 90.2% (active) in test [1] (at 50.0 µM); 67% in test [2] (setting [7]); 100% (active) in test [2] (setting [8]); 93% (active) in test [2] (at 50.0 µM). Moreover, the growth inhibition in test [3] (setting [7]) is 58%; in test [3] (setting [8]), 100% (active); in test [3] (at 50.0 µM), 92.3% (active); in test [4] (setting [7]) it was 42%; in test [4] (setting [8]), 99% (active); in test [4] (at 50.0 µM), 92% (active). In addition, the growth inhibition in test [5] (setting [7]) is 82% (active); in test [5] (setting [8]) it was 82% (active); in test [5] (at 50.0 µM) it was 91.9% (active); in test [6] (setting [7]) it was 87% (active); in test [6] (setting [8]), 99% (active); in test [6] (at 50.0 µM) it was 90.3% (active).
With `CC(N)C(O)c1ccc2ccc3ccccc3c2c1` (configuration not stated), the growth inhibition in test [1] (setting [7]) was -35%; in test [1] (setting [8]), 96% (active); in test [1] (at 50.0 µM), 63.7%; in test [2] (setting [7]) it was 0%; in test [2] (setting [8]) it was 96% (active); in test [2] (at 50.0 µM), 3.65%. For the same compound, the growth inhibition in test [3] (setting [7]) is 0%; in test [3] (setting [8]) it was 96% (active); in test [3] (at 50.0 µM), 64.8%; in test [4] (setting [7]), -13%; in test [4] (setting [8]) it was 36%; in test [4] (at 50.0 µM), 38.7%. The growth inhibition was 6% in test [5] (setting [7]); 97% (active) in test [5] (setting [8]); 66.9% in test [5] (at 50.0 µM); 11% in test [6] (setting [7]); 98% (active) in test [6] (setting [8]); 58.1% in test [6] (at 50.0 µM).
With `Clc1ccc(-c2nc3ccc(Cl)cc3[nH]2)cc1`, the growth inhibition in test [1] (setting [7]) was -2%; in test [1] (setting [8]) it was 90% (active); in test [1] (at 50.0 µM), 76.8% (active); in test [2] (setting [7]), -3%; in test [2] (setting [8]) it was 88% (active); in test [2] (at 50.0 µM), 86.7% (active). The growth inhibition is -5% in test [3] (setting [7]); 93% (active) in test [3] (setting [8]); -30.9% in test [3] (at 50.0 µM); 19% in test [5] (setting [7]); 96% (active) in test [5] (setting [8]); 88% (active) in test [5] (at 50.0 µM). Moreover, the values for the growth inhibition in test [6] (setting [7]), in test [6] (setting [8]) and in test [6] (at 50.0 µM) were -38%, 54% and 35.3%, respectively.
Regarding `CN(C)/N=C(/CC(O)(C(F)(F)F)C(F)(F)F)c1ccc([N+](=O)[O-])cc1`, the growth inhibition is 25% in test [1] (setting [7]); 20% in test [1] (setting [8]); -4.65% in test [1] (at 50.0 µM); 19% in test [2] (setting [7]); 11% in test [2] (setting [8]); -8.95% in test [2] (at 50.0 µM). The growth inhibition in test [3] (setting [7]) was 19%; in test [3] (setting [8]) it was 22%; in test [3] (at 50.0 µM), 35.6%; in test [4] (setting [7]), 12%; in test [4] (setting [8]) it was 12%; in test [4] (at 50.0 µM), -18.6%. In addition, the growth inhibition in test [5] (setting [7]) was 15%; in test [5] (setting [8]), 7%; in test [5] (at 50.0 µM), -12.9%; in test [6] (setting [7]), 25%; in test [6] (setting [8]) it was 21%; in test [6] (at 50.0 µM), -16.4%.
`C/C=C(\C)C(=O)O[C@@H]1CC(C)(C)CC2C3=CCC4[C@]56CC[C@](O)(OC5)C(C)(C)C6CC[C@@]4(C)C3(C)CC[C@]21C(=O)O` (some centres not stated): the growth inhibition in test [1] (setting [7]) is 53%; in test [1] (setting [8]) it was 90% (active); in test [1] (at 50.0 µM), 86.5% (active); in test [2] (setting [7]), 67%; in test [2] (setting [8]) it was 88% (active); in test [2] (at 50.0 µM) it was 84.7% (active). Moreover, the growth inhibition was 55% in test [3] (setting [7]); 93% (active) in test [3] (setting [8]); 87.2% (active) in test [3] (at 50.0 µM); 70% (active) in test [5] (setting [7]); 96% (active) in test [5] (setting [8]); 81.8% (active) in test [5] (at 50.0 µM). Further, the growth inhibition is 69% in test [6] (setting [7]), 94% (active) in test [6] (setting [8]) and 81.2% (active) in test [6] (at 50.0 µM).
With `O=C(Nc1ccc(S(=O)(=O)NC2CCCCC2)cc1)OCc1ccccc1`, the growth inhibition in test [1] (setting [7]) was 91% (active); in test [1] (setting [8]), 17%; in test [1] (at 50.0 µM), 57%; in test [2] (setting [7]), 99% (active); in test [2] (setting [8]), 26%; in test [2] (at 50.0 µM), 9.85%. Moreover, the growth inhibition is 100% (active) in test [3] (setting [7]); 12% in test [3] (setting [8]); 73% (active) in test [3] (at 50.0 µM); 28% in test [4] (setting [7]); -10% in test [4] (setting [8]); 30.7% in test [4] (at 50.0 µM). Besides, the growth inhibition in test [5] (setting [7]) is 99% (active); in test [5] (setting [8]), 43%; in test [5] (at 50.0 µM) it was 28.4%; in test [6] (setting [7]), 91% (active); in test [6] (setting [8]), 30%; in test [6] (at 50.0 µM), 54.6%.
Turning to `Cn1c(C(C)(C)OC(=O)Oc2ccccc2)cnc1[N+](=O)[O-]`, the growth inhibition in test [1] (setting [7]) is 0%; in test [1] (setting [8]), 51%; in test [1] (at 50.0 µM), 37.1%; in test [2] (setting [7]), -1%; in test [2] (setting [8]), 24%; in test [2] (at 50.0 µM), 16.8%. In addition, the growth inhibition is 3% in test [3] (setting [7]); 68% in test [3] (setting [8]); 65.5% in test [3] (at 50.0 µM); 0% in test [5] (setting [7]); 4% in test [5] (setting [8]); 1.35% in test [5] (at 50.0 µM). Further, the growth inhibition in test [6] (setting [7]) was 9%; in test [6] (setting [8]), 54%; in test [6] (at 50.0 µM), 38.8%.
On to `COc1cc(C(c2cc3c(cc2O)OCO3)N2CCOCC2)cc(OC)c1OC` (configuration not stated), for which the growth inhibition in test [1] (setting [7]) was 0%; in test [1] (setting [8]) it was 23%; in test [1] (at 50.0 µM), 35.5%; in test [2] (setting [7]) it was -23%; in test [2] (setting [8]), 13%; in test [2] (at 50.0 µM), 67.7%. Moreover, the growth inhibition was 4% in test [4] (setting [7]); 8% in test [4] (setting [8]); 20.6% in test [4] (at 50.0 µM); 2% in test [5] (setting [7]); 11% in test [5] (setting [8]); 7.1% in test [5] (at 50.0 µM). The values for the growth inhibition in test [6] (setting [7]), in test [6] (setting [8]) and in test [6] (at 50.0 µM) were -4%, 21% and 19%, respectively.
With `CN(C)COC(=S)SCN(C)C`, the growth inhibition in test [1] (setting [7]) was 98% (active); in test [1] (setting [8]), 98% (active); in test [1] (at 50.0 µM), 51.4%; in test [2] (setting [7]), 96% (active); in test [2] (setting [8]), 99% (active); in test [2] (at 50.0 µM), 54.1%. Besides, the growth inhibition is 99% (active) in test [3] (setting [7]); 99% (active) in test [3] (setting [8]); 60.2% in test [3] (at 50.0 µM); 96% (active) in test [5] (setting [7]); 99% (active) in test [5] (setting [8]); 98.3% (active) in test [5] (at 50.0 µM). Further, the growth inhibition in test [6] (setting [7]) was 96% (active); in test [6] (setting [8]), 99% (active); in test [6] (at 50.0 µM), 98.2% (active).
Consider `CCS(=O)(=O)/C=C/c1ccc2ccccc2n1`, for which the growth inhibition in test [1] (setting [7]) is -143%; in test [1] (setting [8]), 47%; in test [1] (at 50.0 µM) it was 47.3%; in test [2] (setting [7]), -43%; in test [2] (setting [8]), 6%; in test [2] (at 50.0 µM), 28.9%. Besides, the growth inhibition in test [4] (setting [7]) is -41%; in test [4] (setting [8]) it was -14%; in test [4] (at 50.0 µM), 3.55%; in test [5] (setting [7]), -67%; in test [5] (setting [8]) it was 16%; in test [5] (at 50.0 µM), 18.4%. Moreover, the growth inhibition in test [6] (setting [7]) is -134%; in test [6] (setting [8]), 39%; in test [6] (at 50.0 µM) it was 63.4%.
For the compound `O=[N+]([O-])c1ccc(Cl)cc1C=NC12CC3CC(CC(C3)C1)C2`, the growth inhibition was 15% in test [1] (setting [7]); 16% in test [1] (setting [8]); 80.8% (active) in test [1] (at 50.0 µM); 12% in test [2] (setting [7]); 13% in test [2] (setting [8]); 69% in test [2] (at 50.0 µM). In addition, the growth inhibition in test [3] (setting [7]) is 16%; in test [3] (setting [8]), 23%; in test [3] (at 50.0 µM), 22.4%; in test [5] (setting [7]), 4%; in test [5] (setting [8]), 9%; in test [5] (at 50.0 µM) it was 4.2%. For the same compound, the values for the growth inhibition in test [6] (setting [7]), in test [6] (setting [8]) and in test [6] (at 50.0 µM) were 13%, 15% and 54.6%, respectively.

The values above are taken from PubChem BioAssay (NCI).
